# Bioassay records: PubChem, several laboratories
# The list is not random: actives were taken first. Their share in the collection is about 4.2%.
# Mtb bLac sens = beta-lactam sensitization of Mtb H37Rv. inhibition, % at 25 µM. 330,000 tested, 0.27% active. M. tuberculosis H37Rv growth with meropenem, percent inhibition. AID 434955; call rule not given here;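 also: growth measured after seven days incubation then overnight dye step; 0% = bacteria only wells and 100% = bacteria with antibiotic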
# Mtb FBA inh = Mtb fructose-bisphosphate aldolase inhibition; P9WQA3; purified M. tuberculosis FBA, fluorescence read-out; inhibition, % at 1 µM; 360,000 tested, 2.3% active; AID 588726; in the data active = inhibition above about 27%;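 also: 0% = vehicle and 100% = reference inhibitor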
# Target sequence (P9WQA3 whole entry, looked up): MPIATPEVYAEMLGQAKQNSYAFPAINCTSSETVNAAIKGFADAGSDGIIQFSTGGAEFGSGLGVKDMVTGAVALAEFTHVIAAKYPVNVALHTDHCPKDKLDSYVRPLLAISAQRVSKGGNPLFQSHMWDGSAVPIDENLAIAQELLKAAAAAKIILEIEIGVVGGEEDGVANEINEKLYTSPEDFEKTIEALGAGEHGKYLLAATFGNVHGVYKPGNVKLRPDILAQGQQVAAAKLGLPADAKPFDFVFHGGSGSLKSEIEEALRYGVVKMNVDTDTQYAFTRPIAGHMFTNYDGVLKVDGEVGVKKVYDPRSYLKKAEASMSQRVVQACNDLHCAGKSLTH
# GDH-TPI inh = counter-screen for M. tuberculosis FBA inhibitors: GDH-TPI coupled enzymes. inhibition, % at 4.8 µM. AID 588335. GDH-TPI coupled enzyme counterscreen, NADH absorbance. 360,000 tested, 1.2% active;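 also: 0% = DMSO wells and 100% = wells lacking the enzyme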
# CCHF vOTU inh = blocks the CCHF virus ovarian tumor domain protease; CCHFV vOTU protease, Pep-AMC fluorescence; 370,000 tested, 0.55% active; inhibition, % at 11.5 µM; AID 651958; also: 0% = vehicle wells with enzyme and 100% = no enzyme wells
# RecA intein inh = Mtb RecA intein splicing inhibition; P9WHJ3; cell-free RecA intein splicing, fluorescence; inhibition, % (concentration not given with the values); 290,000 tested, 0.75% active; AID 2221; in the data active = inhibition above about 30%;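 also: 0% = vehicle wells and 100% = reference inhibitor control wells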
# An asterisk follows results filed as active; i = inactive; . = no result given; + = active, no number. Rule as the data show it, unless noted: active = inhibition above about 30%; inactive = the rest.
SMILES,Mtb bLac sens,Mtb FBA inh,GDH-TPI inh,CCHF vOTU inh,RecA intein inh
COC(=O)COc1ccc2cc(-c3ccccc3)c(=O)oc2c1,99.9,+,37.9*,-375.6,-1.7
CC1CC(C)(C)CC2(C1)NC(=O)N(CC(=O)N(C)Cc1nc3ccccc3c(=O)[nH]1)C2=O (stereo not given),-3.7,-4.0,-6.9,1.4,.
O=C(N/N=C\c1ccc(Sc2ccccn2)o1)c1cccc(Br)c1,39.3,-0.6,32.3*,10.7,3.5
Cc1cccc(C)c1NC(=S)N=Nc1c(O)n(C)c2ccc(S(=O)(=O)N3CCOCC3)cc12,8.6,-2.6,3.0,11.9,45.7*
CCNC(=S)NNC(=O)CSc1nnc(SCc2cccc3ccccc23)s1,.,.,.,4.2,.
O=C(CC1(O)C(=O)Nc2ccccc21)c1ccc(-n2cnnn2)cc1 (stereo not given),2.5,1.6,3.7,-14.6,0.7
CCOC(=O)c1cc(=O)n2c(nc3ccccc32)[nH]1,18.1,+,16.2,-152.8,-4.3
Cc1ccc(S(=O)(=O)c2cc3ccc(O)cc3oc2=O)cc1C,-2.0,+,0.0,-367.1,i
CC(C)CNC(=O)COC(=O)c1ccc(F)cc1Cl,17.5,-3.8,-0.3,5.7,0.4
C[C@H]1COc2c3ccccc3nn21,.,.,.,-0.8,.
CNC(=O)/C(C#N)=C\c1cc(C)n(-c2ccc(N3CCOCC3)cc2)c1C,2.5,2.7,31.2*,-9.7,-1.8
CC(=O)Nc1ccc(OC(=O)c2cccs2)cc1,-0.5,2.0,0.4,21.3,7.9
Cn1c(=O)c2nc3ccccc3nc2n(C)c1=O,5.0,11.3,-3.8,0.2,-7.0
COc1cccc(-c2ccc(C#N)c(SCC(=O)NCCc3ccccc3)n2)c1,7.7,3.5,4.1,-0.8,-3.5
CCCc1[nH]nc2c1C(c1ccc(OCCN3CCOCC3)c(OCC)c1)C(C#N)=C(N)O2 (stereo not given),6.5,-0.2,-4.6,0.8,44.4*
COc1ccc(/C=[N+](\[O-])C2N(c3ccccc3)C(=S)SC2(C)C)cc1OC (stereo not given),-3.2,-1.5,32.4*,6.2,-4.6
Cc1ccc(-n2nc(C)c3c2OC(N)=C(C#N)C3c2ccc(F)cc2)cc1 (stereo not given),-5.6,2.0,14.7,-1.3,60.0*
C/C(=N/NC(=O)c1ccccn1)c1ccc(O)cc1,99.2,-0.3,32.5*,6.2,.
COCCNC(=O)CCSc1nc(-c2ccc(OC)cc2)cc(C(F)(F)F)n1,1.8,22.1,35.6*,-1.3,1.5
C=CCN=C1NC(c2ccc(Cl)cc2)C(C(=O)OC)=C(C)N1Cc1ccccc1C(F)(F)F (stereo not given),.,.,.,8.0,.
COc1ccc(-c2nnc(SCc3cccc(F)c3)n2-c2ccccc2)cc1,.,.,.,9.7,.
O=C(NCc1ccc(F)cc1)Nc1nnc([C@H]2C[C@H](O)[C@@H](CO)O2)s1,.,-0.5,6.2,7.3,.
CC(C)CNc1ccc2c(c1)OC[C@H](C)NS2(=O)=O,.,.,.,2.9,.
O=C(COC(=O)/C=C/c1ccc(Cl)c(Cl)c1)NC1CCS(=O)(=O)C1 (stereo not given),-6.3,-0.7,-4.0,-1.8,.
CCOC(=O)[C@@]12CN(C(=O)OC(C)(C)C)CC=C1N(Cc1ccc(OC)cc1)C(=O)[C@H]2CC(=O)N1CCOCC1,.,.,.,0.8,.
SMILES,Mtb bLac sens,Mtb FBA inh,GDH-TPI inh,CCHF vOTU inh,RecA intein inh
CC(N=C1NS(=O)(=O)c2ccccc21)C(=O)OCC(=O)N(C)C1CCS(=O)(=O)C1 (stereo not given),-4.5,1.3,-8.1,11.4,.
COc1ccc(-c2cc3ccc(OCc4nn[nH]n4)cc3oc2=O)cc1OC,1.7,10.7,42.2*,17.8,-19.0
Cc1cccc(NC(=S)N=Nc2c(O)n(C)c3ccc(S(=O)(=O)N4CCOCC4)cc23)c1,7.4,-4.0,11.8,3.7,2.5
CCc1cc(=O)oc2cc(OCC(=O)NCCCN3CCCC3=O)ccc12,3.3,19.2,4.3,-5.2,-1.7
CCOc1ccc(S(=O)(=O)/N=C(/Nc2ccc(OC)cc2)c2ccccc2)cc1,-5.7,0.4,2.1,23.5,5.4
O=C(OC12CCCN(C1)/C(=C/c1ccccc1)C2)c1ccc(F)cc1 (stereo not given),.,.,.,17.2,.
Cn1c2ccccc2c(=O)c2ccc(F)cc21,-0.9,190.9*,2.2,-114.5,-371.8
COc1cc(/C=N/NC(=O)Nc2ccccc2)ccc1OC(C)=O,2.2,-0.8,1.1,-1.3,0.2
Cc1ccccc1-c1n[nH]c(=S)n1/N=C/C=C/c1ccco1,2.4,-1.1,43.5*,6.2,.
CCCCCCCCN1C(=O)[C@@H](CC(=O)N2CCC(c3ccccc3)CC2)C[C@@]2(C(=O)OC)C1=C[C@H](C1CCCC1)O[C@@H]2C,.,.,.,-2.2,.
COC(=O)[C@]12C[C@H](CC(=O)N3CCCCC3)C(=O)N(CCc3ccc(OC)c(OC)c3)C1=C[C@H](C(C)C)O[C@@H]2C1CC1,.,.,.,3.2,.
CCCc1cc(=O)oc2cc(OCC(=O)OC)cc(OCC(=O)OC)c12,.,.,.,.,1.9
Cc1cc(O)cc(=O)n1-c1ccc(OC(F)F)cc1,.,.,.,-2.5,.
O=C(O)/C=C/C(=O)c1ccc2c(c1)CCc1ccccc1-2,27.6,5.2,32.3*,1.8,18.9
Fc1ccc(-c2nc3ccccn3c2NCc2ccc3c(c2)OCO3)cc1,2.7,39.4*,14.8,-26.6,-2.8
COC(=O)[C@]12C[C@H](CC(=O)N3CCCC3)C(=O)N(CCc3ccc(OC)c(OC)c3)C1=C[C@H](C1CCCC1)O[C@@H]2C,.,.,.,3.3,.
CCCCn1c(=O)[nH]c2nc3cc(N)ccc3nc2c1=O,-4.7,-10.4,0.7,50.1*,.
COc1ccc(C2/C(=C(/O)c3ccccc3)C(=O)C(=O)N2c2ccccn2)cc1 (stereo not given),2.8,1.1,10.8,-0.4,-0.1
Cn1cnnc1SCc1ccc(C(=O)N=Nc2c(O)n(C)c3ccccc23)cc1,-2.3,1.9,33.3*,7.0,0.9
O=C(COc1ccc(Cl)cc1)Nc1c(-c2cccs2)nc2ccccn12,4.5,4.9,3.4,-21.3,-3.3
COc1cc(S(=O)(=O)Nc2ccc(C)cc2)ccc1N=Cc1c(C)c(C#N)c(=O)n(C)c1O,6.2,-3.4,19.6,11.3,-84.3
FC(F)(F)c1cccc(-c2cc3nc(NC4CCCCC4)ccn3n2)c1,.,8.5,-6.2,23.7,.
Cc1cccc(NC(=O)c2sc(NC(=O)c3ccco3)c(C#N)c2C)c1C,5.0,2.7,35.5*,-10.8,-1.7
Cc1nn(-c2ccccc2)c(C)c1-c1cc(C(=O)N/N=C/c2ccc(O)cc2)[nH]n1,3.0,5.0,43.9*,10.0,7.3
COc1cccc(C2c3[nH]c4ccccc4c3C[C@H]3C(=O)N(CCCO)CC(=O)N23)c1OC (stereo not given in full),-2.5,-0.8,5.7,-4.0,2.4
SMILES,Mtb bLac sens,Mtb FBA inh,GDH-TPI inh,CCHF vOTU inh,RecA intein inh
CN(C)c1ccc(-c2nc3ccccc3c(=O)[nH]2)cc1,8.2,1.7,73.7*,19.4,-2.3
Cc1cc(C)nc(NS(=O)(=O)c2ccc(N/C=C\C(=O)c3ccc(Cl)cc3)cc2)n1,7.0,3.1,31.5*,18.2,-4.6
O=C(OC12CCCN(C1)/C(=C/c1ccncc1)C2)c1ccccc1 (stereo not given),.,.,.,1.5,.
Cc1cc[n+](Cc2ccccc2)cc1,-14.7,1.9,5.2,7.2,-1.0
Cc1ccc(-n2cnc(=O)c3cccnc32)cc1,2.2,1.1,-4.6,-1.0,-0.7
CCCCc1oc2ccccc2c1C(=O)c1cc(I)c(OCCN(CC)CC)c(I)c1,.,2.1,.,13.0,37.9*
